Source: PubChem
Shown are actives, neighbours in structure and some others; about 21% of the full set was active somewhere.
DRD3 antagonist: D3 dopamine receptor (human) antagonism; P35462; D3R cells, DiscoveRx beta-arrestin luminescence, antagonist mode; hits give low values; max response, negative = inhibition, %; 2.5% of 360,000 active; in the data active = max response below about -50%; inconclusive = no clear call, values can overlap the other calls; note: % is set by controls: 0 for no effect and ±100 for the full control effect
Target sequence (P35462 whole entry, looked up): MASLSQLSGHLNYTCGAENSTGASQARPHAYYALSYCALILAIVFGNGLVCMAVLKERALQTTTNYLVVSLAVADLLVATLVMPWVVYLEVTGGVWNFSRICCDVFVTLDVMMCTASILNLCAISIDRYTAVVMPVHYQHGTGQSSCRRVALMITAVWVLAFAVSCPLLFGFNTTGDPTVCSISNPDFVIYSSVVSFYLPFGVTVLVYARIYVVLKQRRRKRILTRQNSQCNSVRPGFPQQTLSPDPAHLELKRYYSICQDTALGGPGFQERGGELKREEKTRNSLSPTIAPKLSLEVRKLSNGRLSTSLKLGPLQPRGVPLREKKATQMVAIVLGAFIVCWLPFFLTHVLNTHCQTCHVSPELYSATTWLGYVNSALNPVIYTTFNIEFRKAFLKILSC
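Cells plated overnight at 1500 cells/well, then exposed to library compounds with dopamine controls for 90 minutes at 37 degrees C. DiscoveRx reagent added for 30–60 minutes at room temperature; luminescence read, quantitative HTS format.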
DT40 TDP1 no CPT: qHTS for Inhibitors of human tyrosyl-DNA phosphodiesterase 1 (TDP1): qHTS in cells in absence of CPT; DT40 Tdp1-/- hTDP1 cells, no CPT, ATP luminescence, 48 h; AID 686978, 2013; Potency, µM (highest dose often 46.2 µM), inactives show at the highest dose activity change, negative = growth inhibition, actives largely listed as inhibitors; 15% of 420,000 active; note: potency is the fitted concentration of half-maximal effect; % is set by controls: 0 for no effect and ±100 for the full control effect; nearly all actives have a fitted effect of over 55% in size
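Luminescent ATP content (CellTiter-Glo) served as the growth readout. Knockout chicken DT40 cells expressing human TDP1 were exposed to compounds without camptothecin for a minimum 48 hr at 37 °C.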
D3 ag: D3 dopamine receptor (human) agonism; P35462; D3R DiscoveRx beta-arrestin cells, luminescence, 90 min; max activation, %; 0.58% of 410,000 active; AID 652048; in the data active = max activation above about 30%; note: 0% is about no effect
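Cells at 1500/well, incubated overnight, then treated with pinned compounds (dopamine as control) for 90 min at 37 degrees C. DiscoveRx reagent added for 30 - 60 minutes at room temperature; luminescence read.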
IL-1B inflam inh: inhibitors of inflammasome signaling (IL-1 beta secretion); THP-1 LPS/ATP IL-1B secretion, AlphaLISA, 16 h; hits give low values; 4.7% of 360,000 active; activity change, % at 57.5 µM; in the data active = activity change below about -50%; inconclusive = mostly about -30% to -49%; note: % is set by controls: 0 for no effect and ±100 for the full control effect
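Secreted IL-1B measured by AlphaLISA bead assay after 16 h compound exposure of THP-1 cells; compounds (final up to 57.5 uM) added 1 h before LPS (250 ng/mL) and ATP (1.25 mM) stimulation; lower signal means less secretion.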
ClpP mod: qHTS Assay for Activators of ClpP | Potency, µM (doses to about 57.5 µM), inactives show top-dose activity change, negative = active | ATP-dependent Clp protease proteolytic subunit (Bacillus subtilis (strain 168)), P80244 | 1.9% of 340,000 active | AID 651965, 2013 | purified B. subtilis ClpP, FRET peptide cleavage, 20 min; active = well fitted falling curve with a large enough effect; inconclusive = small, poorly fitted or top-dose-only effect; inactive = no such curve, though single readings can be large or run the other way; note: potency is the fitted concentration of half-maximal effect; the source files actives as falling curves though it sought activators and does not explain the sign; nearly all actives have a fitted effect of over 65% in size
Target sequence (P80244 whole entry, looked up): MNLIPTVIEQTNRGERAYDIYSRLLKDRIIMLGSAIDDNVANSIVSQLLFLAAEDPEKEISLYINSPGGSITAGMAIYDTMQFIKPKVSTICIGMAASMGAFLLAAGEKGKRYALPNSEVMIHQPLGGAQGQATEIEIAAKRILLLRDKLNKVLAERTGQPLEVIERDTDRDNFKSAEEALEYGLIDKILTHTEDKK
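ClpP 10 microg/mL final, pH 8 Tris/KCl buffer with BSA, glycerol, Tween-20; compound pinned in; FRET-FV substrate; RT 20 min; Ex320/Em430; ΔFRET vs ADEP 5.8 microM, DMSO, no enzyme.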
TDP1 cell CPT: DT40-hTDP1 cell growth loss with CPT; chicken DT40 Tdp1-/-;hTDP1 cells + 20 nM CPT, ATP luminescence, 48 h; Potency, µM (titrated, usually from 46.2 µM), inactives show at the top dose activity change, negative = growth inhibition, most hits filed as inhibitors; 12% of 420,000 active; note: potency is the fitted concentration of half-maximal effect; % is set by controls: 0 for no effect and ±100 for the full control effect; nearly all actives have a fitted effect of over 55% in size
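Chicken DT40 Tdp1-/- cells stably complemented with human TDP1 were seeded at 400 cells/well in medium containing 20 nM camptothecin, exposed to pin-transferred compounds, and grown at 37 °C for at least 48 hr. Viability was read as ATP luminescence.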
Numbers without * were called inactive; ? = inconclusive; · = not tested or not shown. Unless noted, calls come from the whole dose curve; as a rule, active = well fitted inhibition curve with a large enough effect; inconclusive = small, poorly fitted or top-dose-only effect; inactive = flat fitted curve, though single readings scatter.

SMILES | DRD3 antagonist | DT40 TDP1 no CPT | D3 ag | IL-1B inflam inh | ClpP mod | TDP1 cell CPT
O=C(NCCc1nc2ccccc2[nH]1)c1ccc(Br)o1 | 9.9 | -6.9% | 1.6 | -22.8 | · | 1.1%
O=C(NC(=S)Nc1ccc(CN2CCOCC2)cc1)c1ccc(-c2ccc(Cl)cc2)o1 | 32.6 | ? | 5.8 | 0.0 | 13.1% | ?
O=C(CCC(=O)Nc1ccccc1Cl)NNC(=O)Nc1cccc([N+](=O)[O-])c1 | -16.3 | -8.5% | 4.2 | 0.8 | -1.7% | -6.4%
CCOc1ccc(OCCC(=O)N(CC)CC(=O)NCc2ccc(Cl)cc2)cc1 | 11.3 | ? | 1.9 | -17.7 | · | ?
CC1CCc2nc(NC(=O)Nc3ccc4c(c3)OCO4)sc2C1 (stereo not drawn) | -17.7 | ? | 12.3 | -75.4* | 1.7% | ?
Cc1cccc(-c2nc(S(=O)(=O)c3ccccc3)c(N3CCN(c4ccccc4)CC3)o2)c1 | · | 7.31µM* | -16.9 | · | -8.9% | 18.4µM*
CN1CCN(CCNC(=O)Cn2c(=O)c3cccn3c3ccc(F)cc32)CC1 | -13.5 | -10.5% | -4.0 | -13.5 | -2.0% | -14.7%
COc1ccc2[nH]c3c(c2c1)CCN1C(=O)C(CC(=O)NC/C=C(\C)CCC=C(C)C)C[C@H](C(=O)N2CCOCC2)[C@@]31CCC1CCCC1 (stereo partly drawn) | 1.4 | 20.6µM* | -9.4 | 11.7 | -4.4% | 14.6µM*
C[C@@H]1CCCCO[C@@H](CN(C)C(=O)Cc2ccccc2)[C@@H](C)CN([C@H](C)CO)C(=O)c2cc(NC(=O)C3CCCCC3)ccc2O1 | 15.0 | -6.2% | -4.4 | -21.3 | 1.4% | ?
NC(=S)N/N=C/c1c(O)c(Br)cc2oc3c(c12)CCCC3 | 3.6 | 5.17µM* | 5.2 | 21.1 | · | 5.17µM*
CCN1C(=O)C(CC(=O)NCCc2ccccc2)N(NC(=O)c2cccnc2)C1=S (stereo not drawn) | -4.6 | -20.0% | 4.3 | 3.2 | 1.9% | 4.1%
COc1ccc(C2CC(=O)c3cnn(-c4nc(C)cc(C)n4)c3C2)cc1 (stereo not drawn) | -22.9 | 16.4µM* | -6.3 | 10.0 | -1.4% | 20.6µM*
COC(=O)C1N2C(=O)[C@@H](NC(=O)COc3ccccc3)[C@H]2SC1(C)C (stereo partly drawn) | 0.0 | -6.5% | 1.9 | 25.6 | 1.5% | -1.0%
CCC(=O)N1c2ccccc2C(N(C(=O)CC)c2ccccc2)CC1C (stereo not drawn) | 12.9 | 9.2µM* | 22.3 | 110.0 | · | ?
COc1ccccc1C(=O)NC(=O)COC(=O)c1ccc([N+](=O)[O-])cc1 | -10.6 | 3.7% | -7.9 | 9.7 | -3.1% | ?
COc1cccc(-c2cnc3c(NC=O)cc(-c4ccncc4)cn23)c1 | -13.8 | 4.61µM* | -6.8 | 67.5 | -5.4% | 18.4µM*
NC(=O)c1ccc(NC(=O)COc2coc(CN3CCc4ccccc4C3)cc2=O)cc1 | -4.0 | -23.0% | -20.1 | 7.0 | 1.1% | ?
CCCCN1CCNC[C@@H]1Cc1ccc(O)cc1 | 0.0 | 1.3% | 2.4 | 18.8 | -4.5% | -10.4%
CCOC(=O)C1=C(COC(=O)CCOc2ccccc2)NC(=O)NC1C (stereo not drawn) | ? | 23.1µM* | -9.6 | 4.8 | 1.3% | 23.1µM*
O=C(Cc1coc2ccc3ccccc3c12)N1CCN(c2ncccn2)CC1 | -5.3 | ? | 3.9 | -23.3 | -28.4% | ?
Cc1[nH]c2ccc(-c3n[nH]c(=S)n3-c3ccccc3)cc2c1C | -17.8 | ? | -2.2 | 1.8 | -29.3% | -13.5%
CCn1c(/C=C/c2ccccc2F)nc2ccccc2c1=O | 4.6 | ? | 2.7 | -14.0 | ? | ?
O=C(NCc1ccco1)c1ccc(Cn2c(SCc3ccccc3F)nc3cccnc32)cc1 | · | 23.1µM* | 2.7 | · | 4.4% | ?
O=C(CN(Cc1ccccc1F)S(=O)(=O)c1ccc(Cl)cc1)NCC1CCCO1 (stereo not drawn) | 30.9 | ? | 10.5 | -0.3 | · | -0.4%
Cc1ccc(CSc2nc3cccnc3n2Cc2ccc(C(=O)NCc3ccco3)cc2)cc1 | · | -27.6% | 3.6 | · | ? | -11.3%
SMILES | DRD3 antagonist | DT40 TDP1 no CPT | D3 ag | IL-1B inflam inh | ClpP mod | TDP1 cell CPT
COc1cc2cc(CN(CCCO)S(=O)(=O)c3ccccc3Cl)c(=O)[nH]c2cc1OC | 12.5 | ? | 23.4 | -8.1 | ? | -12.4%
CCn1c(SCc2ccccc2)nc2c1c(=O)[nH]c(=O)n2C | 25.8 | 18.4µM* | 3.1 | 48.1 | 0.9% | ?
COc1ccc(CC(=O)Nc2c(C(=O)N3CCN(c4ncccn4)CC3)oc3ccccc23)cc1 | -3.6 | -19.5% | 1.0 | -16.8 | -15.2% | -1.2%
COc1ccc2c(c1)c(CC(=O)Nc1cc(C)ccc1C)c(C)n2C(=O)c1ccc(Cl)cc1 | -23.7 | 16.4µM* | -7.0 | -6.3 | -4.7% | ?
Cc1ccccc1NC(=S)N(Cc1cccs1)C1CCCCC1 | -6.9 | 9.2µM* | -1.3 | -2.9 | · | -28.8%
CCOC(=O)CCCCC(=O)c1[nH]c(=O)[nH]c1CN1CCOCC1 | 8.3 | 2.4% | 12.3 | -74.3* | -0.6% | 7.0%
N#CCSc1nnc2sc3ccccc3n12 | 3.8 | -9.5% | 2.5 | 1.1 | 0.1% | 20.3%
COc1ccc(CCN(Cc2cccs2)S(=O)(=O)c2ccc(-n3cnnn3)cc2)cc1OC | 9.0 | ? | 0.4 | -19.3 | -1.7% | 11.6µM*
Cc1cc([N+](=O)[O-])c(C)cc1-c1ccc(/C=N/NC(=O)c2cccnc2)o1 | 3.4 | 16.4µM* | -3.0 | -23.2 | 1.2% | 16.4µM*
COc1ccc(CN(CCC(c2ccccc2)c2ccc(OC(C)C)cc2)C(=O)CCl)cc1OC (stereo not drawn) | ? | 2.91µM* | 4.3 | -98.5* | -1.9% | 2.06µM*
CCC(C)c1ccccc1NC(=O)COC(=O)c1ccc(N2CCCC2)c([N+](=O)[O-])c1 (stereo not drawn) | -2.5 | ? | -2.4 | 19.2 | -0.8% | 20.6µM*
CCn1c(/C=C/c2ccccc2C)nc2ccccc2c1=O | -9.3 | ? | -3.5 | -9.2 | -1.0% | ?
Cc1ccccc1CNC(=O)c1ccc(Cn2c(SCc3ccccc3)nc3cccnc32)cc1 | · | ? | -21.3 | · | 4.7% | ?
CCOCCCNC(=O)c1ccc2c(=O)n(CCc3ccc(OC)c(OC)c3)c(=O)[nH]c2c1 | · | 4.11µM* | 3.2 | · | -4.0% | 6.51µM*
CCOc1ccc(-c2c(=O)n(OCc3ccccn3)c3ccccc3[n+]2[O-])cc1 | 9.5 | 11.6µM* | 0.1 | -29.8 | -4.8% | 20.6µM*
O=C(Nc1nc2ccccc2n1CCN1CCCCC1)C1CCCCC1 | -62.1* | ? | -14.7 | -22.0 | -1.2% | ?
COc1ccc(/C=C(\C#N)C(=O)Nc2ccc3[nH]c(=O)[nH]c3c2)cc1 | -0.5 | -18.5% | 2.6 | 2.4 | 4.1% | -2.8%
COc1ccc(NC(=O)Nc2cccc3c2O[C@H](CN(C)S(=O)(=O)c2ccc(OC)cc2)[C@@H](C)CN([C@H](C)CO)C3=O)cc1 | 13.9 | ? | -4.4 | -28.0 | -0.4% | ?
C#CCOCCOCCOCCNc1nc(N2CCN(C(=O)[C@H]([C@@H](C)CC)n3cc([C@@H](N)Cc4ccc(O)cc4)nn3)CC2)nc(N2CCN(C(=O)[C@H](Cc3cc4ccccc4[nH]3)n3cc([C@@H](N)CC(C)C)nn3)CC2)n1 | -50.3* | ? | -10.2 | -16.7 | -5.2% | 23.1µM*
